From PubChem
A selection: hits, their analogues and other compounds. The true share with any hit is near 2%.
Coupling enz: coupling enzyme interference in Giardia aldolase counter-screen. hit rate 0.67% among 290,000. activity change, negative = inhibition, % at 58.2 µM, hits read low. AID 2472. coupling enzyme system counterscreen, AmpLite Red fluorescence; in the data active = activity change below about -30%
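Counterscreen of the coupled detection system alone, without aldolase: glyceraldehyde-3-phosphate coupling enzymes plus AmpLite Red readout. Compounds at 57.5 uM final, 10 min RT preincubation, 20 min RT reaction, fluorescence 525/598 nm.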
HTT cytoprotect: cytoprotection in Huntington HTT-Q103 PC12 cell model. PC12 HTT-Q103 induced, cytoprotection, ATP luminescence, 40 h. Potency, µM (titrated, usually from 56.4 µM), actives largely listed as activators. hit rate 0.14% among 230,000; also: nearly all actives have a fitted effect of over 45% in size
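Rat PC12, Q103 Htt exon1-GFP fusion, ecdysone promoter; tebufenozide inducer 100 nM final; compound titration; qHTS, 1500 cells/well; ATPlite luminescent read.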
JMJD2E inh: inhibitors of human JMJD2E histone demethylase. B2RXH2. JMJD2E catalytic domain, FDH-coupled NADH fluorescence (FDH is formaldehyde dehydrogenase). Potency, µM (top dose mostly 57.1 µM), most hits filed as inhibitors. hit rate 1.6% among 230,000. AID 2147; active = well fitted inhibition curve with a large enough effect, not every such curve was filed as active; inconclusive = small, poorly fitted or top-dose-only effect, or another doubt; inactive = no such curve, though single readings can be large or run the other way; also: nearly all actives have a fitted effect of over 50% in size
Target sequence (B2RXH2 1-337 limits assumed): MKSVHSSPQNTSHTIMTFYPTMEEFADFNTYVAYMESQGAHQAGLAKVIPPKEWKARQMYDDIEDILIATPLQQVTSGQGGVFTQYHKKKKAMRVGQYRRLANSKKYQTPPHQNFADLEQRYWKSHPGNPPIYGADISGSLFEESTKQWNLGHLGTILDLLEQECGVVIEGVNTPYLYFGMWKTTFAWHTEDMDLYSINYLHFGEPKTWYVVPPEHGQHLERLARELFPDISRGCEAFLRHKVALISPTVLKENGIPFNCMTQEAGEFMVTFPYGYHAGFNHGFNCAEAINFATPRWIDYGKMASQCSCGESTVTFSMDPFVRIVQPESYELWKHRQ
TRb-SRC2 inh: TRbeta-SRC2 interaction inhibition | P10828 | TRbeta-SRC2 peptide binding, fluorescence polarization; receptor liganded with 1 µM T3 | Potency, µM (top dose mostly 106 µM), most hits filed as inhibitors | hit rate 0.065% among 280,000 | AID 1469; also: nearly all actives have a fitted effect of over 50% in size
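Quantitative HTS by FP: 0.6 uM TRb LBD, 20 nM labeled SRC2 20-mer, 1 uM T3, 5% DMSO; 5 hr ambient incubation; % activity per concentration and potencies from concentration series.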
HTT aggregate: reduces HttQ103-GFP aggregates in PC12 cells. PC12 HttQ103-GFP aggregates, Acumen cytometry, 40 h. Potency, µM (doses to about 46.1 µM), usual class: inhibitors. hit rate 1.1% among 220,000; also: nearly all actives have a fitted effect of over 60% in size
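PC12 cells with ecdysone-inducible HTT exon1 Q103-GFP, induced by 100 nM tebufenozide, given compounds in a concentration series. GFP aggregates (1–25 um, 6 SD above background) counted in lysates by laser-scanning cytometry, 488 nm excitation.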
TexasRed fluor: Texas Red fluorescence interference in TRb-SRC2 counter-screen; TRb/SRC2 Texas Red total fluorescence interference; Potency, µM (highest dose often 106 µM); hit rate 0.29% among 280,000; active = well fitted curve in either direction with a large enough effect; inconclusive = small, poorly fitted or top-dose-only effect
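Flags fluorescent or light-absorbing compounds by total fluorescence, S + 2P, at 555 nm excitation and 632 nm emission. Mixture: 20 nM Texas Red SRC2 peptide, 0.6 uM human TRb LBD, 1 uM T3, 5% DMSO; compound exposure 5 h at ambient temperature.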
Of the large screens only hits and unclear results are named; the others gave an inactive call; [ ] = remark or other dose. Unless noted, calls follow the shape of the dose curve; as a rule, active = well fitted curve in the direction sought with a large enough effect; inconclusive = small, poorly fitted or top-dose-only effect, or another doubt; inactive = no such curve, though single readings can be large; an effect the other way counts as inactive or inconclusive.

Oc1cc2c(cc1O)[C@@H](c1ccccc1)CNCC2	none (no result: HTT cytoprotect)
CCN(CC)c1ccc(/C=N/NC(=O)c2ccoc2C)c(O)c1	JMJD2E inh 11µM, HTT aggregate inconclusive
O=C(CSc1cccc[n+]1[O-])CSc1cccc[n+]1[O-]	HTT cytoprotect inconclusive, JMJD2E inh inconclusive
CC(=O)[C@@H]1[C@@H]2C(=O)N(C3CCCCC3)C(=O)[C@@H]2C2c3ccccc3C=CN21 (some centres undefined)	JMJD2E inh inconclusive (no result: Coupling enz)
COc1cc(OC)cc(C(=O)NCC(=O)OCC(=O)/C=C2/N(C)c3ccccc3C2(C)C)c1	JMJD2E inh inconclusive
Nc1ccc2nc[nH]c2c1	Coupling enz -41, JMJD2E inh inconclusive
CCCCCCN1C=C/C(=C\C=C(C#N)C#N)c2ccccc21	TRb-SRC2 inh 40µM, HTT aggregate inconclusive, TexasRed fluor 45µM[fluorescent]
CCOc1ccc(OCC(O)CNC2CCN(Cc3ccccc3)CC2)cc1 (centres undefined)	none
COc1cccc(CNc2ccc(N3CCC(C)CC3)cc2)c1OC	JMJD2E inh 13µM
COc1cc(CC(=O)OCC(=O)Nc2cc([N+](=O)[O-])ccc2F)cc(OC)c1OC	TexasRed fluor 1000µM[quencher]
O=C(Nc1ccc2oc(-c3cccnc3)nc2c1)c1ccccc1F	none (no result: Coupling enz, HTT cytoprotect, JMJD2E inh, HTT aggregate)
Cn1nc(CC(=O)Nc2ccc(N3CCN(C(=O)OC(C)(C)C)CC3)cc2)c2ccccc2c1=O	HTT aggregate 4µM
COc1ncc2nc(-c3cc(F)cc(F)c3)c(=O)n(CCc3ccccc3)c2n1	none (no result: JMJD2E inh, TRb-SRC2 inh, HTT aggregate, TexasRed fluor)
COc1ccc(Nc2ncnc3ccccc23)cc1	HTT aggregate 11µM
CCn1c(C)cc(=S)c2ccccc21	Coupling enz -41.8, JMJD2E inh inconclusive, HTT aggregate inconclusive
C=CCN=c1scc(-c2ccc3c(c2)NC(=O)CO3)n1/N=C(\C)c1ccccn1	HTT aggregate 5µM
COCCNC(=O)COc1ccc(OCCNC[C@H](O)COc2ccccc2)cc1	none (no result: Coupling enz, JMJD2E inh, HTT aggregate)
O=C(CCCCCn1c(=O)[nH]c2ccccc2c1=O)N1CCN(Cc2ccc3c(c2)OCO3)CC1	HTT aggregate 12.6µM
COc1cccc(NC(=O)N2CCN3CCCCC3C2)c1 (centres undefined)	none (no result: Coupling enz, HTT cytoprotect, JMJD2E inh, HTT aggregate)
COc1ccc(CCCc2nnc(SCC(=O)Nc3cc(F)ccc3C)o2)cc1	none (no result: Coupling enz, HTT cytoprotect, JMJD2E inh, HTT aggregate)
CCCCCCCCCCC1=C(C)C(=O)C(OC)=C(OC)C1=O	Coupling enz -44, TexasRed fluor inconclusive (no result: JMJD2E inh, HTT aggregate)
COc1ccc(C(=O)NCC(c2cccnc2)N2CCc3ccccc32)cc1 (centres undefined)	none (no result: Coupling enz, HTT cytoprotect, JMJD2E inh, HTT aggregate)
Cc1ccccc1NC(=O)c1sc2nc3n(c(=O)c2c1C)N=C(c1ccccc1)CS3	none (no result: Coupling enz, HTT cytoprotect, JMJD2E inh, HTT aggregate)
CC1CCC(C(C)C)C(OP(=O)(c2ccccc2)C(O)c2ccncc2)C1 (centres undefined)	JMJD2E inh 18µM
Brc1ccc2ncnc(NCc3ccccc3)c2c1	HTT aggregate 2.2µM
Cc1nc2ccc(NC(=S)NC3CCCCC3)cc2nc1C	Coupling enz -35
O=C(Cc1c(Cl)cccc1Cl)NCCc1ccc(Cl)cc1	none
COc1ccc([C@@H]2C[C@H]3CN(c4ccccc4)C(=O)[C@]34CCCN24)c(OC)c1OC	none
CC(C)CNC1CS(=O)(=O)CC1O (centres undefined)	none
CCOc1cccc(C(=O)Nc2ccc(NC(=O)c3cc4ccccc4o3)c(OC)c2)c1	none (no result: HTT cytoprotect, JMJD2E inh, TRb-SRC2 inh, HTT aggregate, TexasRed fluor)
C=CCN1C=C/C(=C\C=C(C#N)C#N)c2ccccc21	none
Cc1ccc(Nc2c(-c3ccc(C)cc3)nc3ccc(C)cn23)cc1	none (no result: Coupling enz, HTT cytoprotect, JMJD2E inh, HTT aggregate)
Nc1cc2nc3ccccc3oc-2cc1=O	JMJD2E inh 13µM
C=C[C@@]1(C)CC(=O)[C@@]2(O)[C@@]3(C)[C@@H](O)CCC(C)(C)[C@@H]3[C@H](OC(=O)CCN(C)C)[C@H](OC(C)=O)[C@@]2(C)O1	HTT cytoprotect 39.8µM (no result: HTT aggregate)
O=C(O)c1ccccc1C(=O)N1CCN(Cc2ccc3c(c2)OCO3)CC1	none (no result: HTT cytoprotect, JMJD2E inh, TRb-SRC2 inh, HTT aggregate, TexasRed fluor)
CC(C)COP(=O)(c1ccc(N(C)C)cc1)C(O)c1ccncc1 (centres undefined)	JMJD2E inh 20µM
